Paper PMC8384837, “Expanding the binding specificity for RNA recognition by a PUF domain”

Columns and labels:
Experiment in all cases: yeast three-hybrid, YBZ-1, SC-Leu-His + 0.5 mM 3-AT, 4 days
Settings in all cases: tags: N-Gal4 AD-HA kept; label: inside an RPR1-promoter hybrid RNA with tandem MS2 sites; ssRNA
PUM1 PUF domain R7-TSV = PUM1 PUF domain R7-TSV (Homo sapiens, UniProt Q14671 828-1176, S1079T;N1080S;E1083V)
Method in brief: (§1)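 Sequencing with Illumina followed PCR amplification of the repeat regions from transformants grown four days on SC-Leu (input) or SC-Leu-His + 0.5 mM 3-AT (selection). The transformants were strain YBZ-1 with a LexA–MS2 coat fusion and a HIS3 reporter, carrying Pumilio-1 PUF domain libraries and matching RNA elements. The interaction score is the log change in variant frequency from input to selection, computed in log2 with a pseudocount of 1 for absent variants.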

PUM1 PUF domain R8-PWA = PUM1 PUF domain R8-PWA (Homo sapiens, UniProt Q14671 828-1176, N1122P;Y1123W;Q1126A)
Method in brief: as §1

PUM1 PUF domain R8-RHN = PUM1 PUF domain R8-RHN (Homo sapiens, UniProt Q14671 828-1176, N1122R;Y1123H;Q1126N)
Method in brief: as §1

PUM1 PUF domain R6-LFS = target: T1, PUM1 PUF domain R6-LFS (Homo sapiens, UniProt Q14671 828-1176, N1043L;Y1044F;Q1047S)
T1 sequence: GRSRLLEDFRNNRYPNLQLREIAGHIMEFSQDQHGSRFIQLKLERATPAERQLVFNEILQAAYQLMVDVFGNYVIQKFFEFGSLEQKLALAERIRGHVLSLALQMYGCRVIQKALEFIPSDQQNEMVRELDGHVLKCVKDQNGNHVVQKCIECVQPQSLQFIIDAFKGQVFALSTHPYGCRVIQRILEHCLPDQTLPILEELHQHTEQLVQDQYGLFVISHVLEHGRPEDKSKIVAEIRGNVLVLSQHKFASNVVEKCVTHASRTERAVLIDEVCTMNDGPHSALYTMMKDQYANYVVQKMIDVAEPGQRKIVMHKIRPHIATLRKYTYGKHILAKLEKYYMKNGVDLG
Method in brief: as §1

PUM1 PUF domain R3-ARH = PUM1 PUF domain R3-ARH (Homo sapiens, UniProt Q14671 828-1176, C935A;Q939H)
Method in brief: as §1

PUM1 PUF domain R4-CPL = PUM1 PUF domain R4-CPL (Homo sapiens, UniProt Q14671 828-1176, N971C;H972P;Q975L)
Method in brief: as §1

PUM1 PUF domain R3-YRS = PUM1 PUF domain R3-YRS (Homo sapiens, UniProt Q14671 828-1176, C935Y;Q939S)
Method in brief: as §1

PUM1 PUF domain R3-CNT = PUM1 PUF domain R3-CNT (Homo sapiens, UniProt Q14671 828-1176, R936N;Q939T)
Method in brief: as §1

PUM1 PUF domain R4-GQG = PUM1 PUF domain R4-GQG (Homo sapiens, UniProt Q14671 828-1176, N971G;H972Q;Q975G)
Method in brief: as §1

PUM1 PUF domain R4-FGQ = PUM1 PUF domain R4-FGQ (Homo sapiens, UniProt Q14671 828-1176, N971F;H972G)
Method in brief: as §1

PUM1 PUF domain R3-FRV = PUM1 PUF domain R3-FRV (Homo sapiens, UniProt Q14671 828-1176, C935F;Q939V)
Method in brief: as §1

PUM1 PUF domain R3-YWR = PUM1 PUF domain R3-YWR (Homo sapiens, UniProt Q14671 828-1176, C935Y;R936W;Q939R)
Method in brief: as §1

PUM1 PUF domain R7-HFP = PUM1 PUF domain R7-HFP (Homo sapiens, UniProt Q14671 828-1176, S1079H;N1080F;E1083P)
Method in brief: as §1

PUM1 PUF domain R2-AVA = PUM1 PUF domain R2-AVA (Homo sapiens, UniProt Q14671 828-1176, N899A;Y900V;Q903A)
Method in brief: as §1

PUM1 PUF domain R5-KSN = PUM1 PUF domain R5-KSN (Homo sapiens, UniProt Q14671 828-1176, C1007K;R1008S;Q1011N)
Method in brief: as §1

PUM1 PUF domain R1-YKR = PUM1 PUF domain R1-YKR (Homo sapiens, UniProt Q14671 828-1176, S863Y;R864K;Q867R)
Method in brief: as §1

PUM1 PUF domain R1-RRR = PUM1 PUF domain R1-RRR (Homo sapiens, UniProt Q14671 828-1176, S863R;Q867R)
Method in brief: as §1

PUM1 PUF domain R3-YRS, sequence (Q14671 828-1176 C935Y/Q939S): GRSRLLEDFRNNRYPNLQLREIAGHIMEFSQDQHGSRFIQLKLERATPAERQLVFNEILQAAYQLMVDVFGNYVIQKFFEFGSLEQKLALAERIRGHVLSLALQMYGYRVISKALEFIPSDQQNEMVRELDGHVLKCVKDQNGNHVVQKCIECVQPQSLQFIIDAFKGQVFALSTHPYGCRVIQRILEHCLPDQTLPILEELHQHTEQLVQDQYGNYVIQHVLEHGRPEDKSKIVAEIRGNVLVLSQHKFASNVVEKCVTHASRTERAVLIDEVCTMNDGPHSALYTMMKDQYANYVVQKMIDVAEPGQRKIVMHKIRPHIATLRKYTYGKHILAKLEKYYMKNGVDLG
PUM1 PUF domain R4-CPL, sequence (Q14671 828-1176 N971C/H972P/Q975L): as the sequence (Q14671 828-1176 C935Y/Q939S) above, with Y108C, S112Q, N144C, H145P, Q148L counted along it
PUM1 PUF domain R1-RRR, sequence (Q14671 828-1176 S863R/Q867R): as the sequence (Q14671 828-1176 C935Y/Q939S) above, with S36R, Q40R, Y108C, S112Q counted along it
PUM1 PUF domain R4-FGQ, sequence (Q14671 828-1176 N971F/H972G): as the sequence (Q14671 828-1176 C935Y/Q939S) above, with Y108C, S112Q, N144F, H145G counted along it
PUM1 PUF domain R5-KSN, sequence (Q14671 828-1176 C1007K/R1008S/Q1011N): as the sequence (Q14671 828-1176 C935Y/Q939S) above, with Y108C, S112Q, C180K, R181S, Q184N counted along it
PUM1 PUF domain R2-AVA, sequence (Q14671 828-1176 N899A/Y900V/Q903A): as the sequence (Q14671 828-1176 C935Y/Q939S) above, with N72A, Y73V, Q76A, Y108C, S112Q counted along it
PUM1 PUF domain R1-YKR, sequence (Q14671 828-1176 S863Y/R864K/Q867R): as the sequence (Q14671 828-1176 C935Y/Q939S) above, with S36Y, R37K, Q40R, Y108C, S112Q counted along it
PUM1 PUF domain R3-YWR, sequence (Q14671 828-1176 C935Y/R936W/Q939R): as the sequence (Q14671 828-1176 C935Y/Q939S) above, with R109W, S112R counted along it
PUM1 PUF domain R3-CNT, sequence (Q14671 828-1176 R936N/Q939T): as the sequence (Q14671 828-1176 C935Y/Q939S) above, with Y108C, R109N, S112T counted along it
PUM1 PUF domain R8-RHN, sequence (Q14671 828-1176 N1122R/Y1123H/Q1126N): as the sequence (Q14671 828-1176 C935Y/Q939S) above, with Y108C, S112Q, N295R, Y296H, Q299N counted along it

For “GGCUAGAACUAGUGGAUCCCCCGGCGCCCGGCGGCUCGAGCCCGGGUAAGUUUAAAUAGUCUGCAUGCCGCCGGGCGCCAUGCCUGCAGGUCGACUCUAGAAAACAUG”, the binding signal (PUM1 PUF domain R7-TSV) was 2.77 log2 enrichment (interaction score).

For “GGCUAGAACUAGUGGAUCCCCCGGCGCCCGGCGGCUCGAGCCCGGGUAAGCGUAAAUAGUCUGCAUGCCGCCGGGCGCCAUGCCUGCAGGUCGACUCUAGAAAACAUG”, the binding signal (PUM1 PUF domain R8-PWA) was 2.7 log2 enrichment (interaction score) and the binding signal (PUM1 PUF domain R8-RHN) was 5.56 log2 enrichment (interaction score).

For “GGCUAGAACUAGUGGAUCCCCCGGCGCCCGGCGGCUCGAGCCCGGGUAAGUGUAAAUAGUCUGCAUGCCGCCGGGCGCCAUGCCUGCAGGUCGACUCUAGAAAACAUG”, the binding signal (PUM1 PUF domain R8-PWA) was 2.2 log2 enrichment (interaction score), the binding signal (PUM1 PUF domain R6-LFS) was 1.98 log2 enrichment (interaction score) and the binding signal (PUM1 PUF domain R3-ARH) was 3.26 log2 enrichment (interaction score). The binding signal (PUM1 PUF domain R4-CPL) was 3.68 log2 enrichment (interaction score), the binding signal (PUM1 PUF domain R3-YRS) was 1.29 log2 enrichment (interaction score) and the binding signal (PUM1 PUF domain R3-CNT) was 2.18 log2 enrichment (interaction score).

With “GGCUAGAACUAGUGGAUCCCCCGGCGCCCGGCGGCUCGAGCCCGGGUAAGUGAAAAUAGUCUGCAUGCCGCCGGGCGCCAUGCCUGCAGGUCGACUCUAGAAAACAUG” the binding signal (PUM1 PUF domain R6-LFS) was 5.7 log2 enrichment (interaction score).

With “GGCUAGAACUAGUGGAUCCCCCGGCGCCCGGCGGCUCGAGCCCGGGUAAGUGUAUAUAGUCUGCAUGCCGCCGGGCGCCAUGCCUGCAGGUCGACUCUAGAAAACAUG” the binding signal (PUM1 PUF domain R4-GQG) was 2.39 log2 enrichment (interaction score), the binding signal (PUM1 PUF domain R4-CPL) was 1.78 log2 enrichment (interaction score) and the binding signal (PUM1 PUF domain R4-FGQ) was 3.63 log2 enrichment (interaction score).

“GGCUAGAACUAGUGGAUCCCCCGGCGCCCGGCGGCUCGAGCCCGGGUAAGUGUAAUUAGUCUGCAUGCCGCCGGGCGCCAUGCCUGCAGGUCGACUCUAGAAAACAUG” was tested, and the binding signal (PUM1 PUF domain R3-FRV) was 1.27 log2 enrichment (interaction score).

With “GGCUAGAACUAGUGGAUCCCCCGGCGCCCGGCGGCUCGAGCCCGGGUAAGUGUAAGUAGUCUGCAUGCCGCCGGGCGCCAUGCCUGCAGGUCGACUCUAGAAAACAUG” the binding signal (PUM1 PUF domain R3-FRV) was 4.5 log2 enrichment (interaction score), the binding signal (PUM1 PUF domain R3-YWR) was 5.62 log2 enrichment (interaction score) and the binding signal (PUM1 PUF domain R3-YRS) was 4.29 log2 enrichment (interaction score).

“GGCUAGAACUAGUGGAUCCCCCGGCGCCCGGCGGCUCGAGCCCGGGUAAGUCUAAAUAGUCUGCAUGCCGCCGGGCGCCAUGCCUGCAGGUCGACUCUAGAAAACAUG” was tested, and the binding signal (PUM1 PUF domain R7-HFP) was 4.02 log2 enrichment (interaction score).

“GGCUAGAACUAGUGGAUCCCCCGGCGCCCGGCGGCUCGAGCCCGGGUAAGUGUAAAGAGUCUGCAUGCCGCCGGGCGCCAUGCCUGCAGGUCGACUCUAGAAAACAUG” was tested, and the binding signal (PUM1 PUF domain R2-AVA) was 2.41 log2 enrichment (interaction score).

For “GGCUAGAACUAGUGGAUCCCCCGGCGCCCGGCGGCUCGAGCCCGGGUAAGUGUCAAUAGUCUGCAUGCCGCCGGGCGCCAUGCCUGCAGGUCGACUCUAGAAAACAUG”, the binding signal (PUM1 PUF domain R5-KSN) was 3.85 log2 enrichment (interaction score).

“GGCUAGAACUAGUGGAUCCCCCGGCGCCCGGCGGCUCGAGCCCGGGUAAGUGUAAAUCGUCUGCAUGCCGCCGGGCGCCAUGCCUGCAGGUCGACUCUAGAAAACAUG” was tested, and the binding signal (PUM1 PUF domain R1-YKR) was 8.91 log2 enrichment (interaction score) and the binding signal (PUM1 PUF domain R1-RRR) was 2.46 log2 enrichment (interaction score).

With “GGCUAGAACUAGUGGAUCCCCCGGCGCCCGGCGGCUCGAGCCCGGGUAAGUGUAAAUUGUCUGCAUGCCGCCGGGCGCCAUGCCUGCAGGUCGACUCUAGAAAACAUG” the binding signal (PUM1 PUF domain R1-RRR) was 2.49 log2 enrichment (interaction score).
